Measurements published in the supplement of paper PMC10849652.
Targets with a hit are over-represented here; the source holds about 7,900 in all. About 0.6% of all pairs of compound and target were hits.

compound: c1cn2cc(-c3ccc4cn[nH]c4c3)nc(Nc3ccc(N4CCOCC4)cc3)c2n1 [entospletinib]; assay: log2 fold change, soluble protein after heating vs DMSO (PISA); higher = thermal stabilisation; K562 cells, 10 uM, 30 min; active = over 0.2 and 3.5 SD of the protein, either way, in both replicates (recomputed)
Method in brief: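 K562 cells at 2×10^6 cells/mL were exposed to 10 μM compound for 30 min, then aliquots were heated for 3 min across 48°C-58°C, pooled, and extracted in PBS containing 0.5% NP-40 at 4°C. The supernatant after 21,000xg for 90 min was taken as soluble protein and measured by TMTpro 16plex LC-MS/MS with channel sums equalised. Thermal stability is reported relative to control samples, with values from duplicates. Fold changes are given on a log2 scale.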

Sequence of UniProt P28070 (P28070 whole entry, looked up): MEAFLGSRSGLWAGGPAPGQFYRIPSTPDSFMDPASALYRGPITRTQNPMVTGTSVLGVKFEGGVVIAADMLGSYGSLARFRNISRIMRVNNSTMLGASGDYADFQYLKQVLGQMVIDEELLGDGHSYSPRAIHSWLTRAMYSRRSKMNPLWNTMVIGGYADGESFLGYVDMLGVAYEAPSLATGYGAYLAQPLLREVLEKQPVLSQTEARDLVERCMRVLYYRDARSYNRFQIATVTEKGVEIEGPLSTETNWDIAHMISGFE
Sequence of UniProt O95997 (O95997 whole entry, looked up): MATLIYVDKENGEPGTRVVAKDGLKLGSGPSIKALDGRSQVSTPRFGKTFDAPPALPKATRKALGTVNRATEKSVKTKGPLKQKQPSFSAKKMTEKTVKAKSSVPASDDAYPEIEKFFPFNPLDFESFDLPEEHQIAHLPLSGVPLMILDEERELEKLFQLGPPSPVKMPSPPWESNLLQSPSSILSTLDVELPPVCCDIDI
Sequence of UniProt P17980 (P17980 whole entry, looked up): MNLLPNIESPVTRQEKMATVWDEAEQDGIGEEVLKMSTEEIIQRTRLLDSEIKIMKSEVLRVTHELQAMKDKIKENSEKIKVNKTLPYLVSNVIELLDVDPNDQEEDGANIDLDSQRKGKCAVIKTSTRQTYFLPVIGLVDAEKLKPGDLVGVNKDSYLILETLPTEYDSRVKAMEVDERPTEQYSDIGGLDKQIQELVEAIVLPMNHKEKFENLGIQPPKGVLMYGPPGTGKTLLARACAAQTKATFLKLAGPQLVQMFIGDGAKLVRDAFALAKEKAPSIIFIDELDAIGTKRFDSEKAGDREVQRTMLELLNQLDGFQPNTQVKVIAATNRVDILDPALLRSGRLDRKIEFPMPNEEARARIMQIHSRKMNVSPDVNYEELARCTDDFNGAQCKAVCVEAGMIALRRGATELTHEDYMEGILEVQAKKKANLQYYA
Sequence of UniProt Q93096 (Q93096 whole entry, looked up): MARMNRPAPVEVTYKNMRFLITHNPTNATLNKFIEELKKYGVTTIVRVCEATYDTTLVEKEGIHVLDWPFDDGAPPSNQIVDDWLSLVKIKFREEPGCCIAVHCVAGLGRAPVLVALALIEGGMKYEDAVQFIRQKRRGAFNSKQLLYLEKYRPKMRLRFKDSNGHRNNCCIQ
Sequence of UniProt Q9NR22 (Q9NR22 whole entry, looked up): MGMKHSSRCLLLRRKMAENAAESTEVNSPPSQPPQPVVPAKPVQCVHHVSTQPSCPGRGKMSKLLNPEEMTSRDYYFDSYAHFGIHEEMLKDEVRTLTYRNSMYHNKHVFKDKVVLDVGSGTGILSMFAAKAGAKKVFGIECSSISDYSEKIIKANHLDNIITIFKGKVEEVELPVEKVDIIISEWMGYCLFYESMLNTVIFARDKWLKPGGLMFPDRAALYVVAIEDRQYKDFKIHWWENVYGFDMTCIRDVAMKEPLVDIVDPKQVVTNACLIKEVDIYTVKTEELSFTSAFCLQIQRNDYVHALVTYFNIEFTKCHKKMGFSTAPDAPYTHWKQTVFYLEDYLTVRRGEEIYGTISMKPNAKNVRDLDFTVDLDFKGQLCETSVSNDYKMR
Sequence of UniProt P50336 (P50336 whole entry, looked up): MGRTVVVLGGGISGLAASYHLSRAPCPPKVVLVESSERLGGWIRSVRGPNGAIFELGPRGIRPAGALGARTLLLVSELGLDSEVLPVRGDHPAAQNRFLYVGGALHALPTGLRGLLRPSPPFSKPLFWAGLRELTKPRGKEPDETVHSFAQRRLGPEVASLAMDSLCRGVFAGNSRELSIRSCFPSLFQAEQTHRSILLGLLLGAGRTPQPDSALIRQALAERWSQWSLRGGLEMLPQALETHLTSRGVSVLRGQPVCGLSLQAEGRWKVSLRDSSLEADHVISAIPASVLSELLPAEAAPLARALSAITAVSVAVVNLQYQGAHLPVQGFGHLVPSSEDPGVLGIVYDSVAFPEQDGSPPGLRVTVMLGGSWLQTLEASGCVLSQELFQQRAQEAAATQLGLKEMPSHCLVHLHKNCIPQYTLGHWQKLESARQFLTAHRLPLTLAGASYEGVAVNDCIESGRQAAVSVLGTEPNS
Sequence of UniProt P27986 (P27986 whole entry, looked up): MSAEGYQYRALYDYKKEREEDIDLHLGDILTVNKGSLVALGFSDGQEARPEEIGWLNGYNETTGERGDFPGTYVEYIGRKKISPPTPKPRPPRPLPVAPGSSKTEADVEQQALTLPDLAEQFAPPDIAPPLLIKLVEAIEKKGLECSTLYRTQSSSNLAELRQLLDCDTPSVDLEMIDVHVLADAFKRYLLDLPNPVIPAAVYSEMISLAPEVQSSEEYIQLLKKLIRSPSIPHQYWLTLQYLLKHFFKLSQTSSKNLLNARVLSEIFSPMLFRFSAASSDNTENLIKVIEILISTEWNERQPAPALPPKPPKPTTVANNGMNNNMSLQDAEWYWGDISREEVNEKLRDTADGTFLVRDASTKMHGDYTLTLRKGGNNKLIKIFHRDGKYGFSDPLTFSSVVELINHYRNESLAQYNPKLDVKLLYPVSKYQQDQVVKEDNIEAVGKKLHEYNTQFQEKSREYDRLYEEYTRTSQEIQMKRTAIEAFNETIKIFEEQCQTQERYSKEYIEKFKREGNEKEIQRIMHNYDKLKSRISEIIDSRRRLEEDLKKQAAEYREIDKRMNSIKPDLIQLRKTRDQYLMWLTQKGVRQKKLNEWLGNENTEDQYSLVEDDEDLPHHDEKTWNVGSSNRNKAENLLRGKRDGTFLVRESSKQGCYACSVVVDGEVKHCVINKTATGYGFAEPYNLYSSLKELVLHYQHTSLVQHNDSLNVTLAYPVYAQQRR
Sequence of UniProt Q86YH6 (Q86YH6 whole entry, looked up): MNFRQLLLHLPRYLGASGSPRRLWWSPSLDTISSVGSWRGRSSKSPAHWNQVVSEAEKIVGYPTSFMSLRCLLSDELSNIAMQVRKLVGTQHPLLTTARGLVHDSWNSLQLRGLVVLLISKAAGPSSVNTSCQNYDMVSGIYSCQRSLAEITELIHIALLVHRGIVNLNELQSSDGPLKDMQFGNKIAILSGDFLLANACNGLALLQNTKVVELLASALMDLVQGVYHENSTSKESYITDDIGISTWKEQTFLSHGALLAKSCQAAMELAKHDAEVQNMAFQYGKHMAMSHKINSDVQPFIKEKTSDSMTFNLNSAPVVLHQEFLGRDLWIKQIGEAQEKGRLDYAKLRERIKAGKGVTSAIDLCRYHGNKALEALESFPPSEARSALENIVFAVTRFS
Sequence of UniProt Q8WWY3 (Q8WWY3 whole entry, looked up): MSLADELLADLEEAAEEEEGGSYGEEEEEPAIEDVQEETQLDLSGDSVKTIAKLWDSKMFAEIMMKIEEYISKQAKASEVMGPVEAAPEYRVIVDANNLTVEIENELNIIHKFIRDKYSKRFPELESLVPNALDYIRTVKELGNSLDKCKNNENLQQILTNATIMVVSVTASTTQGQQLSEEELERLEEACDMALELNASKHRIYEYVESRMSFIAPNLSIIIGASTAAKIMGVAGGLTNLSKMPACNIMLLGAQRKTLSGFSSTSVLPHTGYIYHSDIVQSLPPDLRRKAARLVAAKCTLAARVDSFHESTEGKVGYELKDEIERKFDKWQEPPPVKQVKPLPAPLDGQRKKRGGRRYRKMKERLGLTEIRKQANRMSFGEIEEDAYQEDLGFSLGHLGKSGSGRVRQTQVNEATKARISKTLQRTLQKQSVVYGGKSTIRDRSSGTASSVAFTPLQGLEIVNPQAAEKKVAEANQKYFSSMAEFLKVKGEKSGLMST
Sequence of UniProt Q7RTV0 (Q7RTV0 whole entry, looked up): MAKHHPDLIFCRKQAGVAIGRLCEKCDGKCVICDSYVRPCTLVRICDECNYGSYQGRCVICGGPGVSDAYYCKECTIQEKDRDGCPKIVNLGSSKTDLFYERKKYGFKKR
Sequence of UniProt Q8WUK0 (Q8WUK0 whole entry, looked up): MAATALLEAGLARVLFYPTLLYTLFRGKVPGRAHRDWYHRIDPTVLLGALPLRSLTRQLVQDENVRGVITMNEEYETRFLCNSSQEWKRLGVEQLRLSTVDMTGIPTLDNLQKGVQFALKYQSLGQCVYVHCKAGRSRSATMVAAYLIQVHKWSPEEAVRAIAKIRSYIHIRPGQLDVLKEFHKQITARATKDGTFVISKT
Sequence of UniProt Q9UKL6 (Q9UKL6 whole entry, looked up): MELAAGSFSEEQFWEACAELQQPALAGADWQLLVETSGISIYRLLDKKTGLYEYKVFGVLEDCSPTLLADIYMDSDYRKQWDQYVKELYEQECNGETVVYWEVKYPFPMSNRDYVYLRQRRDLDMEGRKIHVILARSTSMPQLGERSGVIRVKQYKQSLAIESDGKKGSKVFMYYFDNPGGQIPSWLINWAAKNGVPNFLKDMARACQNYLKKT

log2 fold change, inactive:
PSMC3 (UniProt P17980) 0
PIK3R1 (UniProt P27986) -0.045
PTP4A1 (UniProt Q93096) 0
PHKA1 (UniProt P46020) 0.063
PJA2 (UniProt O43164) -0.009
PSMB6 (UniProt P28072) 0.008
PIK3C3 (UniProt Q8NEB9) 0.039
POLR2M (UniProt Q6EEV4) 0.056
PCTP (UniProt Q9UKL6) -0.072
PRCP (UniProt P42785) -0.062
PLCL1 (UniProt Q15111) -0.099
POLR2A (UniProt P24928) 0.162
PLIN2 (UniProt Q99541) 0.043
PSMB4 (UniProt P28070) -0.009
PRKCE (UniProt Q02156) 0.016
PTPMT1 (UniProt Q8WUK0) -0.018
PPP2R5C isoform 2 (UniProt Q13362) -0.041
POTEI (UniProt P0CG38) -0.074
PLBD1 (UniProt Q6P4A8) 0.011
PSMD6 (UniProt Q15008) 0.058
PLSCR1 (UniProt O15162) -0.045
PSMD3 (UniProt O43242) 0.049
PARN (UniProt O95453) -0.06
PRKCG (UniProt P05129) 0.044
PDPK1 (UniProt O15530) -0.037
PRKAR1B (UniProt P31321) 0.231
PARP1 (UniProt P09874) -0.092
PRMT8 (UniProt Q9NR22) 0
PTTG1 (UniProt O95997) -0.027
PRPF31 (UniProt Q8WWY3) 0.025
PIP4K2B (UniProt P78356) -0.04
PDSS2 (UniProt Q86YH6) -0.152
PDE4DIP (UniProt E9PS60) -0.01
PRUNE1 (UniProt Q86TP1) 0.029
PHF5A (UniProt Q7RTV0) -0.101
PPOX (UniProt P50336) 0.028
PKN2 (UniProt Q16513) 0.007
PSME4 (UniProt Q14997) -0.003
PRKCQ (UniProt Q04759) 0.017
